The nature of experiment [1]: qHTS assay to identify small molecule antagonists of the vitamin D receptor (VDR) signaling pathway - cell viability counter screen (AID 743225). Further: nearly all actives have a fitted effect of over 50% in size. In outline: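 Read-out: CellTiter-Glo luminescence measured 30 min after reagent addition at room temperature. Cells were VDR-bla HEK 293T exposed 16 h at 37C, 5% CO2, to compound with 3 nM final calcitriol agonist.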
For orientation: qHTS replaces the single test concentration by a dilution series.

Experiment [2] in a line: qHTS assay to identify small molecule agonists of the NFkB signaling pathway - cell viability counter screen (AID 1159515; calls by dose curve; further: series mostly up to about 61 µM; nearly all actives have a fitted effect of over 55% in size). The method, boiled down:
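5 hr compound treatment of NFkB-bla ME-180 cells (2,000/well, seeded overnight beforehand), followed by reporter substrate for 1.5 hr. CellTiter-Glo added afterward; luminescence after 30 min RT.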

Experiment [3] is described as follows: qHTS assay to identify small molecule agonists of the endoplasmic reticulum stress response signaling pathway (AID 1159516; active means well fitted activation curve with a large enough effect in the signal ratio in the repeat runs, not every such curve was filed as active; the % refers to the signal ratio). The method, boiled down: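 Reporter HeLa cells (ESRE-beta-lactamase) underwent 5 hr compound incubation at 37 C and 5% CO2 in quantitative HTS format. Detection followed 2 hr of FRET substrate loading at room temperature.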
A short description of experiment [4]: qHTS assay to identify small molecule agonists of the endoplasmic reticulum stress response signaling pathway - cell viability counter screen (AID 1159517; calls by dose curve; further: series mostly up to about 61 µM; nearly all actives have a fitted effect of over 50% in size). The method, boiled down: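 HeLa cells carrying an ESRE-driven beta-lactamase reporter receive compound for 5 hr at 37 C. Cell viability is then gauged with CellTiter-Glo by luminescence, 30 min at room temperature.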

Experiment [5] is described as follows: qHTS assay to identify small molecule antagonists of the retinoid-related orphan receptor gamma (ROR-gamma) signaling pathway - cell viability counter screen (AID 1159520). Further: nearly all actives have a fitted effect of over 50% in size. The method, boiled down: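 Cytotoxicity was read from cellular ATP (CellTiter-Glo luminescence) after 16 hr at 37 C with 1 uM doxycycline induction. The inducer was added 2 hr after compound transfer to Tet-on ROR gamma CHO cells.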

For experiment [6], the target named is Nuclear receptor ROR-gamma (Homo sapiens) (UniProt P51449). The experiment in a line: qHTS assay to identify small molecule antagonists of the retinoid-related orphan receptor gamma (ROR-gamma) signaling pathway (AID 1159521;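 further: CHO cells with doxycycline inducible ROR-gamma driving an RORE luciferase reporter; top concentration of the series differs between compounds; nearly all actives have a fitted effect of over 50% in size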). The method, boiled down:
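CHO Tet-on RORγ, RORE-luc reporter. Cpd 2 h pre-incubation, then dox hyclate 1 uM final, 16 h, 37 C/5% CO2. ONE-Glo luminescence; decrease = antagonist.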

Experiment [7] is described as follows: qHTS assay to identify small molecule agonists of the AP-1 signaling pathway - cell viability counter screen (AID 1159525; calls by dose curve; further: nearly all actives have a fitted effect of over 55% in size). The method, boiled down: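 Luminescent ATP readout (Cell Titer Glo, 30 min RT), normalised to DMSO and tetra n-octyl ammonium bromide controls. Cells were ME-180 AP-1-bla in 0.5% dialyzed FBS Opti-MEM, with a 5 h, 37 °C compound exposure.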

Experiment [8] in a line: qHTS assay to identify small molecule agonists of the AP-1 signaling pathway (AID 1159526; calls by dose curve).
The target in experiment [9] is Retinoic acid receptor RXR-alpha (Homo sapiens) (UniProt P19793). The experiment in a line: qHTS assay to identify small molecule agonists of the RXR signaling pathway (AID 1159527; calls by dose curve; further: nearly all actives have a fitted effect of over 35% in size; further: potency means the concentration at half of the fitted maximal effect). The method, boiled down:
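Read-out: beta-lactamase FRET ratio (405 nm excitation, 460 and 530 nm emission) after 2 hr substrate loading at room temperature. Cells were RXR-alpha-UAS-bla HEK 293T treated with compounds for 16 hr in 2% charcoal-stripped FBS medium.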

Experiment [10] in a line: qHTS assay to identify small molecule agonists of the RXR signaling pathway - cell viability counter screen (AID 1159529). In outline: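 HEK 293T RXRa-bla cells, 2% CS-FBS; 5 h settle; cpd 16 h 37 C, 5% CO2; CellTiter-Glo 30 min RT, luminescence. Tetraoctyl ammonium bromide as positive control.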
Experiment [11] can be described thus: qHTS assay to identify small molecule antagonists of the retinoid acid receptor (RAR) signaling pathway - cell viability counter screen (AID 1159551). Further: nearly all actives have a fitted effect of over 35% in size. In outline: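 Seed C3RL4 cells; next day add compound, then retinol to 1 uM final; incubate 6 h at 37 C; add CellTiter-Glo; read luminescence after 30 min at RT.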
Experiment [12] can be described thus: qHTS assay to identify small molecule agonists of the retinoic acid receptor (RAR) signaling pathway (AID 1159553). The method, boiled down:
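Activation of retinol signaling was monitored via a RARE luciferase reporter in C3RL4 cells. After 6 hr compound treatment at 37 C, detection reagent was added for 30 min at room temperature before luminescence reading.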

Experiment [13] can be described thus: qHTS assay to identify small molecule antagonists of the estrogen related receptor (ERR) signaling pathway from Tox21 library - cell viability counter screen (AID 1224834). Further: nearly all actives have a fitted effect of over 30% in size. In outline:
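CellTiter-Fluor fluorescence measured; ERR cells; 17.5 h compound incubation at 37 C; 30 min reagent step.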

The target of experiment [14] is Luciferin 4-monooxygenase (Photinus pyralis) (UniProt P08659). The experiment in a line: qHTS assay to identify small molecule inhibitors of firefly luciferase (AID 1224835). Further: series mostly up to about 120 µM; nearly all actives have a fitted effect of over 25% in size. The method, boiled down: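 Inhibition of purified Photinus luciferase is measured by luminescence. Substrate levels (D-luciferin, ATP) sit at their KM values. Each compound is tested in a concentration series.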
Luciferin 4-monooxygenase (Photinus pyralis), sequence (P08659 whole entry, looked up): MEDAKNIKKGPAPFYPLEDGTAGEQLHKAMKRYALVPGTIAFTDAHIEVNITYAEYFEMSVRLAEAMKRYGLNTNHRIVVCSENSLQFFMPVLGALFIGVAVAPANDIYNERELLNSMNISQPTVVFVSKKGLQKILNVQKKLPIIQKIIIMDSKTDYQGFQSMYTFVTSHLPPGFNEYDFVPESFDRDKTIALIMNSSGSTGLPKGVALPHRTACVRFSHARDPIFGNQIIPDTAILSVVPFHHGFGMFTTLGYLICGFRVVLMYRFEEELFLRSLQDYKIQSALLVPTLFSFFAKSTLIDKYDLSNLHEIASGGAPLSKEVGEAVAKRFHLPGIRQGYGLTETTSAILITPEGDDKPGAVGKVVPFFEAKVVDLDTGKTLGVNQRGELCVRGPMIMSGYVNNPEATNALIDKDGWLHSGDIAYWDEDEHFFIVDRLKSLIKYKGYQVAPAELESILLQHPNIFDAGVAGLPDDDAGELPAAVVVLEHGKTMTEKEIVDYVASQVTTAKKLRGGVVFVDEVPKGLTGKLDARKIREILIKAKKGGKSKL

A short description of experiment [15]: qHTS assay to identify small molecule agonists of the constitutive androstane receptor (CAR) signaling pathway - cell viability counter screen (AID 1224836). Further: series mostly up to about 92 µM; nearly all actives have a fitted effect of over 45% in size. The method, boiled down: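 HepG2-CYP2B6-hCAR, 2500 cells/well, 4 h pre-incubation; cpd 15 conc + PK11195 0.75 uM final; 23 h, 37 C/5% CO2; CellTiter-Fluor, fluorescence.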
The nature of experiment [16]: qHTS assay to identify small molecule antagonists of the constitutive androstane receptor (CAR) signaling pathway - cell viability counter screen (AID 1224837). Further: series mostly up to about 92 µM; nearly all actives have a fitted effect of over 45% in size. In outline: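 Using CellTiter-Fluor, viability is scored in HepG2 cells stably carrying hCAR and a 2.2kb CYP2B6 reporter after 23 hr compound exposure across 15 concentrations, with CITCO present at 50 nM.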

Experiment [17] is described as follows: qHTS assay to identify small molecule antagonists of the estrogen related receptor signaling pathway with the pleiotropic PPARgamma coactivator (PGC) from Tox21 10K library - cell viability counter screen (AID 1224840; active means well fitted cell-killing curve with a large enough effect in the repeat runs, not every such curve was filed as active; further: nearly all actives have a fitted effect of over 40% in size). The method, boiled down:
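Here the PGC/ERR cells serve as a cytotoxicity control: they are exposed to compounds for 17.5 hours at 37 C, and live-cell signal is quantified using CellTiter-Fluor fluorescence.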

Experiment [18] in a line: qHTS assay to identify small molecule antagonists of the retinoic acid receptor (RAR) signaling pathway (AID 1159552; further: nearly all actives have a fitted effect of over 50% in size). In outline: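 Cells of the C3RL4 line were seeded, incubated overnight, then dosed with compounds in DMSO followed immediately by retinol (1 uM final). Six hours later luciferase detection reagent went in; signal was measured after 30 min at RT.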
For experiment [19], the target named is Nuclear receptor subfamily 1 group I member 3 (Homo sapiens) (UniProt Q14994). The experiment in a line: qHTS assay to identify small molecule agonists of the constitutive androstane receptor (CAR) signaling pathway (AID 1224839). Further: series mostly up to about 92 µM; nearly all actives have a fitted effect of over 15% in size. The method, boiled down:
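HepG2-CYP2B6-hCAR cells, 2500/well, 4 h pre-incubation; compounds 15 conc.; PK11195 0.75 uM final; 24 h, 37 C/5% CO2; ONE-Glo luciferase read.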

The target is the same in experiment [20]. In words: qHTS assay to identify small molecule antagonists of the constitutive androstane receptor (CAR) signaling pathway (AID 1224838).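 Further: HepG2 cells stably expressing hCAR with CYP2B6 luciferase reporter stimulated by CITCO; nearly all actives have a fitted effect of over 40% in size.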 The method, boiled down: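 Reporter luminescence was quantified after 24 h exposure of hCAR/CYP2B6-2.2kb double-stable HepG2 cells to compounds at 15 concentrations in the presence of 50 nM CITCO final.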

The structures appear in SMILES notation. Inconclusive results are not listed. Unmarked numbers belong to inactive results. The source made the active and inactive calls. Unless noted, the call rests on the fitted dose curve; in most records, active means well fitted curve in the direction sought with a large enough effect in the repeat runs; inconclusive means weak or mixed curves; inactive means no such curve, though single readings can be large; an effect the other way counts as inactive or inconclusive.

Nuclear receptor subfamily 1 group I member 3 (Homo sapiens), sequence (Q14994 whole entry, looked up): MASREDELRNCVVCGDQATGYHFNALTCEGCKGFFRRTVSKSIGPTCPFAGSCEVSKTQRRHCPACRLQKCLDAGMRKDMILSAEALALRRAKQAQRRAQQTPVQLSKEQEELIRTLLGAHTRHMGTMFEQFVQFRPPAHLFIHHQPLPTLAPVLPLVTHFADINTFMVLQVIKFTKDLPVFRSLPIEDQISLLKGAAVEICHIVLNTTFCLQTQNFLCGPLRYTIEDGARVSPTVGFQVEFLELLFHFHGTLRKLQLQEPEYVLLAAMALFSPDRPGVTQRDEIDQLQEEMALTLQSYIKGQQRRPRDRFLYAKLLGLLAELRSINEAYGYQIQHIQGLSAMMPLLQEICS
Retinoic acid receptor RXR-alpha (Homo sapiens), sequence (P19793 whole entry, looked up): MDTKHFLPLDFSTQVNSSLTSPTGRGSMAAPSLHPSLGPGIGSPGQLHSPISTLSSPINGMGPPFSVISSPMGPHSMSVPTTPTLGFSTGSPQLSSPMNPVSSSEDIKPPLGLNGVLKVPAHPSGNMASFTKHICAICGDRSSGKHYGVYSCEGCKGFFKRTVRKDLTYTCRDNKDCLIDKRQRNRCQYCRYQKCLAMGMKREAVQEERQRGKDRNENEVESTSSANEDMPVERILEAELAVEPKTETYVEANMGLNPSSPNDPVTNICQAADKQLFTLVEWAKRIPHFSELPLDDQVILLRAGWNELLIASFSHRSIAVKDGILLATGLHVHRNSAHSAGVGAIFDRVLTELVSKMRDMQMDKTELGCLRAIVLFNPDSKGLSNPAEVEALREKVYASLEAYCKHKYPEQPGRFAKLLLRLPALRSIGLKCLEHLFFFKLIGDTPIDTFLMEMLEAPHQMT

Turning to `COc1ccc(Cl)cc1C`, the call in experiment [1], in experiment [2], in experiment [4], in [5], in experiment [6] and in experiment [7] was inactive. Further, the outcome in [11], in experiment [13], in experiment [15], in experiment [16] and in experiment [17] was inactive. Also, the Potency result in experiment [3], in experiment [8], in [9], in experiment [10], in experiment [12] and in [14] was “inactive” each time.

Consider `O=C(O)CCC(=O)Nc1ccc(S(=O)(=O)Nc2nccs2)cc1`, for which the compound was called inactive in experiment [1], in [2], in [4], in experiment [5], in experiment [6] and in experiment [7]. In addition, the compound was classed as inactive in experiment [11], in [18], in [15], in experiment [16] and in [17]. Moreover, the Potency entry in experiment [3], in experiment [8], in experiment [9], in experiment [10], in experiment [12] and in [14] was “inactive” in each case.

On to `O=c1c(O)c(O)c1=O`, for which the compound was classed as inactive in experiment [1], in experiment [2], in experiment [4], in experiment [5], in experiment [6] and in experiment [7]. Moreover, the compound was called inactive in experiment [11], in experiment [13], in experiment [15], in experiment [16] and in [17]. Further, the Potency entry in [3], in experiment [8], in experiment [9], in experiment [10], in experiment [12] and in experiment [14] was “inactive” each time. In experiment [19], the Potency result was “inactive”.

As to `CC(C)c1cc(C(C)C)cc(C(C)C)c1`, the call in experiment [1], in [2], in experiment [4], in [5], in experiment [6] and in experiment [7] was inactive. In addition, the compound was classed as inactive in experiment [11], in experiment [18], in experiment [13], in experiment [15], in experiment [16] and in experiment [17]. The Potency entry in experiment [3], in experiment [8], in experiment [12] and in experiment [14] was “inactive” throughout. The Potency in experiment [9] was 15.5 µM (active).

As for `Nc1cc(S(=O)(=O)O)ccc1O`, the outcome in [1], in experiment [2], in experiment [4], in experiment [5], in [6] and in experiment [7] was inactive. Also, the outcome in [11], in experiment [18], in experiment [13], in experiment [15], in [16] and in experiment [17] was inactive. Besides, the Potency result in experiment [3], in experiment [8], in [9], in experiment [12], in [14] and in experiment [19] was “inactive” each time.

As for `CCCCCCCOC(C)=O`, the call in experiment [1], in experiment [2], in [4], in [5], in [6] and in experiment [7] was inactive. In addition, the call in [11], in [18], in [13], in experiment [15], in experiment [16] and in [17] was inactive. Further, the Potency entry in [3], in experiment [8], in [9], in [12] and in experiment [14] was “inactive” in each case.

With `CC[C@@]1(c2ccccc2)NC(=O)N(C)C1=O`, the compound was called inactive in experiment [1], in experiment [2], in experiment [4], in experiment [5], in [6] and in [7]. Besides, the outcome in experiment [11], in [18], in experiment [13], in experiment [15], in [16] and in [17] was inactive. Moreover, the Potency result in experiment [3], in experiment [8], in experiment [9], in experiment [12] and in experiment [14] was “inactive” each time.

As for `CC(=O)c1c(C)cc(C(C)(C)C)cc1C`, the outcome in experiment [1], in [2], in [4], in experiment [5], in experiment [6] and in experiment [7] was inactive. Further, the compound was called inactive in [11], in experiment [18], in experiment [15], in experiment [16] and in experiment [20]. Besides, the Potency result in experiment [3], in [8], in experiment [9], in experiment [12], in experiment [14] and in experiment [19] was “inactive” throughout.

In the case of `COCc1nnc(-c2ccc[n+]([O-])c2)n1-c1c(Cl)c(Cl)cc2[nH]c(=O)c(=O)[nH]c12`, the compound was classed as inactive in [1], in experiment [2], in [4], in [5], in [6] and in [7]. Also, the result in [11], in [15] and in [16] was inactive. In addition, the Potency result in [3], in experiment [8], in experiment [9], in experiment [10], in experiment [12] and in experiment [14] was “inactive” throughout.
